Assays:
Assay type in all cases: functional
[1] = target: Solute carrier family 2, facilitated glucose transporter member 1 (Homo sapiens) (UniProt P11166); assay: ST_JUDE_LEISH: Cytotoxicity at 2uM final concentration against transgenic Leishmania Mexicana promastigotes LmGLUT1 that are glucose transport deficient and complemented with the human glucose transporter GLUT1. Activity is measured by DNA content using SYBR green in vitro
[2] = target: Hexose transporter 1 (Plasmodium falciparum) (UniProt O97467); assay: ST_JUDE_LEISH: Cytotoxicity at 2uM final concentration against transgenic Leishmania Mexicana promastigotes LmPfHT that are glucose transport deficient and complemented with the Plasmodium falciparum hexose transporter. Activity is measured by DNA content using SYBR green in vitro
[3] = target: Glucose transporter (Leishmania mexicana) (UniProt O61059); assay: ST_JUDE_LEISH: Cytotoxicity at 2uM final concentration against transgenic Leishmania Mexicana promastigotes LmGT2 that are glucose transport deficient and complemented with the L. Mexicana glucose transporter 2. Activity is measured by DNA content using SYBR green in vitro

Sequence of Solute carrier family 2, facilitated glucose transporter member 1 (Homo sapiens) (P11166 whole entry): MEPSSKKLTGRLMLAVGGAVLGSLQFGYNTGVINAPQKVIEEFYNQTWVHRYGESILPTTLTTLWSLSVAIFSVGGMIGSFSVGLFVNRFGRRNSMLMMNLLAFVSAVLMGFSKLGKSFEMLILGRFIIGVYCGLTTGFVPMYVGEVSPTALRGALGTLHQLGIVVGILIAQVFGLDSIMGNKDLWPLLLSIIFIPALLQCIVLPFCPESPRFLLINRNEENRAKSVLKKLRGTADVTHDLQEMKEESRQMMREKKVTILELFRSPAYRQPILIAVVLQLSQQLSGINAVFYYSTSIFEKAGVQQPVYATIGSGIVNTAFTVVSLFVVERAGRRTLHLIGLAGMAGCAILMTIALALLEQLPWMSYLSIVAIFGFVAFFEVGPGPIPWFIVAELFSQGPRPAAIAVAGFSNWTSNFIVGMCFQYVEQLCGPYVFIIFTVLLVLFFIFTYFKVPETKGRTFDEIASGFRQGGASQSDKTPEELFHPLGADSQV

SMILES	inhibition [1]	inhibition [2]	inhibition [3]
N=C(/N=C(/NCCCCCCN/C(=N/C(=N)NCc1ccc(Cl)c(Cl)c1)N1CCCCC1)N1CCCCC1)NCc1ccc(Cl)c(Cl)c1	8.42%	9.68%	8.06%
CCNC(=O)CCc1cccc(Br)c1	-1.73%	-1.52%	-1.62%
Fc1cc(Cl)ccc1Nc1ccnc(Nc2ccc3cn[nH]c3c2)n1	12.7%	10.7%	5.1%
CC1(C)CCCN(C(=O)c2cccc(-n3nc(-c4ccc(Cl)cc4)cc3N)c2)C1	2.79%	1.98%	2.07%
Cc1ccc(-c2nc3cc(C(=O)NC4CCC(N5CCCc6ccc(C#N)cc6C5)CC4)ccc3[nH]2)cc1 (stereo unspecified)	-1.44%	-0.52%	5.12%
CCCCN(C(=O)c1ccccc1Cl)c1nnc(-c2ccccc2C)s1	-1.28%	0.39%	0.03%
CC(Cc1ccc(OCCN2CCN(c3ccccc3)CC2)cc1)NCC(O)c1cccc(Cl)c1F (stereo unspecified)	2.22%	0.09%	1.85%
COc1cc2ncnc(Nc3ccc(OCc4ccccc4)c(I)c3)c2cc1OC	1.41%	0.71%	1.33%
Cc1[nH]c(C)c(-c2ccc(OCc3ccccc3)cc2)c(=O)c1Br	5.62%	1.22%	-2.04%
Oc1ccc2ccccc2c1CNCC1CCCCC1	0.28%	3.31%	2.73%
COc1cc(NC(=O)/C=C/c2cc(F)cc(F)c2F)cc(OCCN2CCN(CCN3CCOCC3)CC2)c1	3.46%	1.58%	2.54%
Cc1ccc2c(=O)n(C)c(=O)n(C)c2n1	6.05%	2.94%	1.62%
CCCNCc1ccc(-c2ccc(CN(CCOC)C(=O)c3ccc([N+](=O)[O-])c(C)c3)cc2)nc1	3.77%	1.8%	1.19%
CC(C)(C)C1CC(=O)CC2C(=O)N(C3CCCCC3)C(=O)C21 (stereo unspecified)	4.51%	2.76%	3.68%
O=C(Nc1ccc(Cn2nc(Cl)c(N3CCNCC3)cc2=O)cc1)Nc1ccc(-c2ccccc2)cc1	14%	9.91%	11.4%
Cc1cccn2c(=O)c3cc(C(=O)NCCc4ccccc4)c(=N)n(CCCOC(C)C)c3nc12	8.75%	6.64%	2.98%
CCCNCc1ccc(-c2ccc(CN(Cc3cnc(C)cn3)C(=O)CC#N)cc2)nc1	1.8%	1.17%	-1.49%
CC(C)CCN(Cc1cncn1Cc1cccc(C(F)(F)F)c1)C(=O)c1cncc(-c2ccccc2)c1	3.6%	4.72%	1.28%
N=C(N)NC(=O)Nc1cc(Br)c(Cl)c(Br)c1	-0.91%	-1.3%	-1.76%
c1cncc(-c2cc(N3CCCCC3)nc(-c3ccncc3)n2)c1	8.22%	6.14%	4.53%
COc1ccc(NC(=O)Nc2ccc(-c3ccccc3)cc2)cc1Cn1cnc(N2CCCNCC2)cc1=O	3.65%	2.02%	4.94%
CC(C)C[C@H](NC(=O)c1ccc(F)cc1)C(=O)N[C@H](/C=N/NC(=O)c1ccccc1)CCc1ccccc1	4.79%	6.16%	3.91%
CCN(CCCN1CCCCC1)c1cc(C)nc(Nc2ccc(Oc3ccccc3)cc2)n1	5.66%	5.07%	5.44%
Cc1ccccc1C(=O)NC(NC(=S)Nc1ccc([N+](=O)[O-])cc1)C(Cl)(Cl)Cl (stereo unspecified)	0.54%	-1.37%	0.22%
COc1ccc(-c2cccc(NC(=O)c3ccc(Cl)cc3)c2)cc1CN(C)CCN(C)C	3.16%	2.66%	6.97%
Cc1cc(N2CCCC2)nc(Nc2ccc(NC(=O)c3ccc4c(c3)OCO4)cc2)n1	13.5%	3.61%	5.78%

SMILES	inhibition [1]	inhibition [2]	inhibition [3]
Clc1ccc(CNCC2CCN(CC3CCCCC3)CC2)cc1Cl	-1.58%	0.7%	0.64%
CC(C)N(C(=O)CSc1nc2cc(Cl)ccc2c(=O)n1Cc1ccccc1)C(C)C	0.98%	2.14%	0.05%
CCCCCCc1cc(OC)c(OC)cc1C(C)Nc1ccnc2cc(Cl)ccc12 (stereo unspecified)	8.21%	5.09%	0.14%
CCOc1cccc(C(=O)Nc2cccc(CN3CCCN(Cc4cccc(O)c4)CC3)c2)c1	4.67%	5.58%	3.26%
CCCN(CC1CC1)c1ncc(-c2cccc(CNCCC3CCCN3C)c2)cn1 (stereo unspecified)	98.4%	26.8%	104%
CC(=O)Nc1nc(C(=O)Nc2cccc(-c3ccc4c(cnn4CC4CC4)c3)c2)cs1	1.74%	1.84%	2.13%
O=C(NC(Nc1ccc([N+](=O)[O-])cc1)C(Cl)(Cl)Cl)c1cccc(Cl)c1 (stereo unspecified)	4.07%	3.95%	3.37%
CC(C)NC(=N)NN=Cc1ccc(Cl)c(Cl)c1	5.7%	2.99%	0.07%
Cc1nc(-c2cccc(Nc3ccnc4cc(-c5nccs5)ccc34)c2)no1	2.59%	2.43%	2.74%
Cc1cc(N(C)C)nc(Nc2ccc(NC(=O)C3CCCCC3)cc2)n1	5.14%	5.64%	3.75%
Cc1cccc2nc(-c3cccc(-c4cccc(NC(=O)C5CC(=O)Nc6ccccc65)c4)c3)[nH]c12 (stereo unspecified)	4.88%	-1.8%	5.82%
Cc1cccc(C(=O)Nc2ccc(N3CCCN(Cc4cccc(O)c4)CC3)cc2)c1	5.01%	3.72%	2.78%
O=C(Nc1ccnc2ccccc12)NC1CCN(Cc2ccccc2)CC1	3.42%	3.28%	3.89%
CCCCN1Cc2c(n(CC(=O)Nc3ccccc3)c3cc(-c4ccccc4)nn3c2=O)C1=O	1.25%	1.92%	1.8%
CC1CCCCN1S(=O)(=O)c1ccc(NC(=O)c2cc(-c3ccccc3O)n[nH]2)cc1 (stereo unspecified)	1.2%	1.81%	-1.06%
CCCCCC(NCCCC)c1ccc(OCCOc2ccc(C(CCCCC)NCCCC)cc2)cc1 (stereo unspecified)	60.3%	86%	85.3%
COc1ccc(Cc2c(C)nc3nc(N)nc(N)c3c2C)cc1	39%	38.2%	34.5%
Cc1noc(NC(=O)c2sc3ccccc3c2O)c1C	1.04%	0.61%	-0.8%
COc1cccc(CNC[C@@H](O)[C@H](Cc2ccccc2)NC(=O)c2cc(OC(C)C)cc(N3CCCCS3(=O)=O)c2)c1	0.5%	-0.88%	-0.67%
COc1ccccc1C1CCN(C2CCC(NC(=O)/C=C/c3cc(F)cc(C(F)(F)F)c3)CC2)CC1 (stereo unspecified)	-0.82%	0.7%	1.96%
Cc1ccnc(NC(=O)c2cc(-c3cccc([N+](=O)[O-])c3)nc3onc(C)c23)c1	6.8%	7.59%	4.35%
Oc1cc(Nc2ccnc3cc(I)ccc23)c(F)cc1Cl	6.52%	2.02%	3.58%
C(=Cc1nc2ccccc2s1)c1ccc2c(c1)OCCO2	0.08%	0.45%	-2.03%
CC(C)(C)c1nn(-c2ccc(Cl)cc2)c2[nH]c(=O)c(CNCc3ccc4c(c3)OCO4)cc12	4.55%	3.31%	5.03%
O=C(Nc1ccc(-c2ccc(-c3nc4cc(C(F)(F)F)ccc4[nH]3)cc2)cc1)Nc1ccc(F)c(F)c1F	-0.4%	-0.22%	-1.44%
COc1ccc2nc(N=C3NC4(c5ccccc5)NC(=Nc5nc6ccc(OC)cc6[nH]5)NC4(c4ccccc4)N3)[nH]c2c1 (stereo unspecified)	-1.9%	-0.84%	-0.87%

— ChEMBL document CHEMBL3433997, “St. Jude Leishmania screening dataset” (2016)
